In PubChem BioAssay (Tox21):
Several values for one entry are separate records, joined by “and”; a condition that tells them apart may be missing. Equal values may be shown once. Inconclusive results are not listed. Where a structure was tested more than once in an assay, its records may differ in their call. Activity calls are given as the source filed them. Unless noted, calls come from the whole dose curve; as a rule, active = well fitted curve in the direction sought with a large enough effect in the repeat runs; inconclusive = weak or mixed curves; inactive = no such curve, though single readings can be large; an effect the other way counts as inactive or inconclusive.

Legend:
[1] = qHTS assay to identify small molecule agonists of the estrogen receptor beta (ER-beta) signaling pathway - cell viability counter screen (AID 1259380); note: nearly all actives have a fitted effect of over 30% in size; note: potency is the fitted concentration of half-maximal effect
Outline: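 Compounds dissolved in DMSO were pin-transferred onto ER-beta-UAS-bla HEK293T cells that had settled 6 hr, and exposure ran 16 hr at 37C. Following the reporter read, CellTiter-Glo luminescence after 30 min at room temperature indicated cytotoxicity.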

[2] = qHTS assay to identify small molecule antagonists of the estrogen receptor beta (ER-beta) signaling pathway - cell viability counter screen (AID 1259382); note: nearly all actives have a fitted effect of over 55% in size; note: potency is the fitted concentration of half-maximal effect;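 for activity change, negative = cytotoxicity: HEK293T cells carrying ER-beta-UAS-bla reporter stimulated with estradiol; series mostly up to about 92 µM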
Outline: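 CellTiter-Glo ATP luminescence measured after the LiveBLAzer read in the same wells; ER-beta-UAS-bla HEK293T cells, 16 hr compound treatment with 1nM 17-beta-estradiol agonist at 37C, 5% CO2.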

[3] = target: Estrogen receptor (Homo sapiens) (UniProt P03372); assay: qHTS assay to identify small molecule agonists of the estrogen receptor alpha (ER-alpha) signaling pathway in the presence of an antagonist (AID 1259383; calls by dose curve; note: top concentration of the series differs between compounds; nearly all actives have a fitted effect of over 15% in size)
Estrogen receptor (Homo sapiens), sequence (P03372 whole entry, looked up): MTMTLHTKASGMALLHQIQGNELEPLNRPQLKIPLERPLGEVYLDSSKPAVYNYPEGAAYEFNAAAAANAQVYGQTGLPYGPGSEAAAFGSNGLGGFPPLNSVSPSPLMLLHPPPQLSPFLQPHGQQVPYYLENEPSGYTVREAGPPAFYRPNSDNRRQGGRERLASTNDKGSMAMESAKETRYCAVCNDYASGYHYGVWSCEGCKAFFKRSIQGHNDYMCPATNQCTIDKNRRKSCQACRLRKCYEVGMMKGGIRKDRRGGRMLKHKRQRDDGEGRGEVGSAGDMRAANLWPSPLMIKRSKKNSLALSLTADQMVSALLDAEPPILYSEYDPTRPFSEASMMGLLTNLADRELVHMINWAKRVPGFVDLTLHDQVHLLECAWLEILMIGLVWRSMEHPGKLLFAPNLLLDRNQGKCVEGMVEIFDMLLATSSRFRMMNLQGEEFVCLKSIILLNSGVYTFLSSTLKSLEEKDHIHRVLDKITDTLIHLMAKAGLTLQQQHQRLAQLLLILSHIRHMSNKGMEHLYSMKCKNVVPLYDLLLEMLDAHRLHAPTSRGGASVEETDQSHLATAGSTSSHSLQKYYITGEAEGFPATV
Outline: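 Luminescent ERE-luciferase reporter, VM7Luc4E2 cells (endogenous ER-alpha); 10.0nM ICI-182,780 final; 15-point compound titration; 22hr at 37C; ONE-Glo, 30min RT.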

[4] = qHTS assay to identify small molecule agonists of the estrogen receptor alpha (ER-alpha) signaling pathway in the presence of an antagonist - cell viability counter screen (AID 1259386);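 note: cells exposed to compounds for 22 h at 37 °C before the viability read; nearly all actives have a fitted effect of over 30% in size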; note: potency is the fitted concentration of half-maximal effect; for activity change, negative = cytotoxicity: series mostly up to about 92 µM
Outline: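 Using estrogen-depleted VM7Luc4E2 cells, the 15-concentration compound series was applied together with 10.0nM ICI-182,780 and incubated 22hr at 37C/5% CO2. Cell viability was then scored by CellTiter-Fluor.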

[5] = target: Progesterone receptor (Homo sapiens) (UniProt P06401); assay: qHTS assay to identify small molecule agonists of the progesterone receptor (PR) signaling pathway (AID 1346784; calls by dose curve; note: nearly all actives have a fitted effect of over 30% in size; note: potency is the fitted concentration of half-maximal effect)
Progesterone receptor (Homo sapiens), sequence (P06401 whole entry, looked up): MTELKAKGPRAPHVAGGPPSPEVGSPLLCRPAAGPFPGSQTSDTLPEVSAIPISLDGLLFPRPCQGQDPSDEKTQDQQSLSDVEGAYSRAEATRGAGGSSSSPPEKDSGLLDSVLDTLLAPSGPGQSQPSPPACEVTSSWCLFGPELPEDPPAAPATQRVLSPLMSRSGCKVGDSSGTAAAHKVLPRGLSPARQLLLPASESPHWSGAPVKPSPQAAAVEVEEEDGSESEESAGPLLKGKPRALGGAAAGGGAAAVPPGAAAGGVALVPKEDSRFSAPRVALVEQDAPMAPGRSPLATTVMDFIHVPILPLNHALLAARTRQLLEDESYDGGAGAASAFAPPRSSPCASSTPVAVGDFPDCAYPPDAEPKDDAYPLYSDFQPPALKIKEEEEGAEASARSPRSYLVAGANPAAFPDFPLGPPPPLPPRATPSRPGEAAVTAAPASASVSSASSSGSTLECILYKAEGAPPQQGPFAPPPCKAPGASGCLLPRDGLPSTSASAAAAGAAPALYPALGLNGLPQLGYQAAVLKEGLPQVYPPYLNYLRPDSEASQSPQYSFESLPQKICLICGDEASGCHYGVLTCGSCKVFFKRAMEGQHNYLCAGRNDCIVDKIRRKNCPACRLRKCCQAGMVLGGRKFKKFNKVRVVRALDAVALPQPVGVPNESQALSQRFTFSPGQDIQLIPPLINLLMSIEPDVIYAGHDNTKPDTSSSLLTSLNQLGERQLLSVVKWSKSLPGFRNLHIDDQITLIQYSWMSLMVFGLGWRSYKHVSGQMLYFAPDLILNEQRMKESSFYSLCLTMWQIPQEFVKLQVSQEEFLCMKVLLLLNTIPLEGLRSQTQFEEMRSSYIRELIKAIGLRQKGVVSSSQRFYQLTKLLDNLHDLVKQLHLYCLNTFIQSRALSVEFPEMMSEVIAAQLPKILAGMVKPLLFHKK
Outline: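 Beta-lactamase reporter read-out: after 16 hr compound treatment at 37C and a further 2 hr at room temperature with LiveBLAzer B/G FRET substrate, fluorescence was measured in PR-UAS-bla HEK 293T cells grown in 2% charcoal-stripped serum.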

[6] = qHTS assay to identify small molecule agonists of the progesterone receptor (PR) signaling pathway - cell viability counter screen (AID 1346799; calls by dose curve; note: nearly all actives have a fitted effect of over 45% in size; note: potency is the fitted concentration of half-maximal effect)
Outline: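 Luminescence from CellTiter-Glo, added after the beta-lactamase FRET read in the same wells, gave cytotoxicity in PR-UAS-bla HEK293T cells treated with compounds for 16 hr at 37C.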

[7] = qHTS assay to identify small molecule agonists of the TGF-beta/Smad signaling pathway - cell viability counter screen (AID 1346829); note: top concentration of the series differs between compounds; nearly all actives have a fitted effect of over 45% in size
Outline: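 Same-well cytotoxicity: CellTiter-Glo added after the 2 hr room-temperature beta-lactamase substrate step, luminescence measured 30 min later; cells had 5 hr of compound at 37 C.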

[8] = target: Thyrotropin-releasing hormone receptor (Homo sapiens) (UniProt P34981); assay: qHTS assay to identify small molecule antagonists of the thyrotropin-releasing hormone receptor (TRHR) signaling pathway (AID 1346877; active = well fitted inhibition curve with a large enough effect in the repeat runs, not every such curve was filed as active; note: potency is the fitted concentration of half-maximal effect; for activity, negative = inhibition: series mostly up to about 51 µM)
Thyrotropin-releasing hormone receptor (Homo sapiens), sequence (P34981 whole entry, looked up): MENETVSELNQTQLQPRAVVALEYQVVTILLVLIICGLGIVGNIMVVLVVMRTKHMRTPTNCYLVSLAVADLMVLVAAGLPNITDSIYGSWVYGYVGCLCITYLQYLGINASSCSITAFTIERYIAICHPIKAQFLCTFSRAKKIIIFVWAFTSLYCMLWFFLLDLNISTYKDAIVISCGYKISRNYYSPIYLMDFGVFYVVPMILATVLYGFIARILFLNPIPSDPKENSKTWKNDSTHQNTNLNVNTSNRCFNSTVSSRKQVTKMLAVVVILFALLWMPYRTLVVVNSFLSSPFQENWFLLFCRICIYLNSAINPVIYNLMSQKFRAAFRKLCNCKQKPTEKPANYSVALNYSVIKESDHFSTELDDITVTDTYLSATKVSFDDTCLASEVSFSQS
Outline: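 Calcium signal in dye-loaded TRHR/HEK293 cells; compounds added 5 min before TRH (1 nM final); fluorescence monitored 3 min at 1 s steps.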

[9] = target: Thyrotropin-releasing hormone receptor (Homo sapiens) (UniProt P34981); assay: qHTS assay to identify small molecule agonists of the thyrotropin-releasing hormone receptor (TRHR) signaling pathway (AID 1346891; calls by dose curve; note: series mostly up to about 58 µM)
Outline: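 Intracellular calcium rise, read as fluorescence every second for 3 min, served as the agonist signal in dye-loaded HEK293 cells expressing TRHR; each compound ran at 15 concentrations in triplicate.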

[10] = Human pregnane X receptor (PXR) small molecule agonists, qHTS cell viability counter screen (AID 1346977); note: nearly all actives have a fitted effect of over 50% in size; note: potency is the fitted concentration of half-maximal effect
Outline: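 PXR-Luc HepG2, 2,000 cells/well, 5% charcoal-stripped FBS; 5hr settle; cpd 24hr, 37C/5% CO2; CellTiter-Fluor at 23hr, read 1hr later (fluorescence).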

[11] = Caspase-3/7 induction in CHO-K1 cells by small molecules, qHTS cell viability counter screen (AID 1346979); note: nearly all actives have a fitted effect of over 35% in size; note: potency is the fitted concentration of half-maximal effect
Outline: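 Cells (CHO-K1, wild type) are plated at 1,500 per well and incubated 5hr. Test compounds in DMSO are then pinned in, followed by 16hr at 37C and 5% CO2. Viability is read by CellTiter-Fluor fluorescence after 1hr.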

[12] = Caspase-3/7 induction in CHO-K1 cells by small molecules, qHTS assay (AID 1346980); note: nearly all actives have a fitted effect of over 15% in size
Outline: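 Luminescent Caspase-Glo 3/7 read (30min, room temperature) quantified apoptosis induction. Cells were wild-type CHO-K1, treated with compound for 17hr at 37 C and 5% CO2.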

[13] = qHTS assay to identify small molecule agonists or antagonists of the thyroid stimulating hormone receptor (TSHR) signaling pathway - wild type cell line counter screen (AID 1259384; calls by dose curve)
Outline: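 Counter screen in untransfected Hek293: compounds (15-point titration, triplicate) plus phosphodiesterase inhibitor Ro20-1724 added after 18 h plating; 30 min RT. Intracellular cAMP via competitive d2/cryptate immunoassay, 1 h incubation.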

[14] = target: Thyrotropin receptor (Homo sapiens) (UniProt P16473); assay: qHTS assay to identify small molecule antagonists of the thyroid stimulating hormone receptor (TSHR) signaling pathway (AID 1259385; calls by dose curve; note: nearly all actives have a fitted effect of over 20% in size)
Thyrotropin receptor (Homo sapiens), sequence (P16473 whole entry, looked up): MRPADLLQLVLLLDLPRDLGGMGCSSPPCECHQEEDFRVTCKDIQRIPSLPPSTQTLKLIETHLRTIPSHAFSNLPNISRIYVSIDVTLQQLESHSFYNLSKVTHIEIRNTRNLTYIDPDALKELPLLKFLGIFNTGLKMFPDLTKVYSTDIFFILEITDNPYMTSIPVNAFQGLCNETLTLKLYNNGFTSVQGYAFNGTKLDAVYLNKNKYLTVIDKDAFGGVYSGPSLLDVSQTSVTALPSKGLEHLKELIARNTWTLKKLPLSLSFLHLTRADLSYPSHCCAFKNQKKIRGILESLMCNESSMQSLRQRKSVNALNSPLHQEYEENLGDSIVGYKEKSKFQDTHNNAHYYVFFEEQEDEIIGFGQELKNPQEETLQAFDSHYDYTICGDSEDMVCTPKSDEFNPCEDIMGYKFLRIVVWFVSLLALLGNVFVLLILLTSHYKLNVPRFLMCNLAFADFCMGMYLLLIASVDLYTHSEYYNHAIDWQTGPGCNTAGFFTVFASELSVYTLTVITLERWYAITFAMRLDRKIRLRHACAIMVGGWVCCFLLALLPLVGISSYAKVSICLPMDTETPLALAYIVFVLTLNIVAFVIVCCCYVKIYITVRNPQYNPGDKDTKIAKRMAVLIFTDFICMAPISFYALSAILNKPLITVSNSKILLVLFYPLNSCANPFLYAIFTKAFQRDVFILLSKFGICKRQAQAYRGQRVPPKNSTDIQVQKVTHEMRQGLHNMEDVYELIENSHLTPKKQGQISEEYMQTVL
Outline: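 Antagonist mode: compound-treated TSHR-expressing HEK293 cells were stimulated with 1.5 ng/mL TSH (final) in presence of Ro20-1724 for 30 min at RT. HTRF cAMP detection after 1 h; each compound tested at 15 concentrations, triplicate.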

[15] = qHTS assay to identify small molecule antagonists of the progesterone receptor (PR) signaling pathway - cell viability counter screen (AID 1346798); note: nearly all actives have a fitted effect of over 50% in size; note: potency is the fitted concentration of half-maximal effect;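 for activity change, negative = cytotoxicity: HEK293T PR-UAS-bla cells stimulated with the agonist R5020; series mostly up to about 92 µM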
Outline: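 HEK293T PR-UAS-bla, 2% charcoal-stripped FBS; 4 hr pre-plate; cpd + R5020, 16 h 37C; LiveBLAzer read first; then CellTiter-Glo 30 min RT, luminescence.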

[16] = qHTS assay to identify small molecule antagonists of the TGF-beta/Smad signaling pathway - cell viability counter screen (AID 1346824); note: nearly all actives have a fitted effect of over 50% in size
Outline: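 Cytotoxicity counter-screen run in the same wells as the beta-lactamase Smad reporter read: CellTiter-Glo luminescence after 30 min at room temperature. HEK 293T SBE-bla cells had 5 hr compound exposure at 37 C with TGF-beta1 (0.25 ng/mL stock).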

[17] = target: Progesterone receptor (Homo sapiens) (UniProt P06401); assay: qHTS assay to identify small molecule antagonists of the progesterone receptor (PR) signaling pathway (AID 1346795; active = well fitted inhibition curve with a large enough effect in the signal ratio in the repeat runs, not every such curve was filed as active; the % refers to the signal ratio; note: potency is the fitted concentration of half-maximal effect)
Outline: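 Read-out is fluorescence from the LiveBLAzer B/G FRET substrate, cleaved by a UAS-controlled beta-lactamase in PR-UAS-bla HEK293T cells after 16 hr exposure to compound plus 1 nM promegestone (final), followed by 2 hr at room temperature.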

[18] = qHTS assay to identify small molecule agonists of the TGF-beta/Smad signaling pathway (AID 1346859; active = well fitted activation curve with a large enough effect in the signal ratio in the repeat runs, not every such curve was filed as active; the % refers to the signal ratio; note: series mostly up to about 77 µM)
Outline: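 SBE-bla HEK 293T, 4,000 cells/well, plated o/n; cpd in DMSO, 5 hr, 37 C/5% CO2; B/G FRET substrate 2 hr RT; ex 405, em 460/530 nm.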

[19] = Caspase-3/7 induction in HepG2 cells by small molecules, qHTS assay (AID 1346978); note: nearly all actives have a fitted effect of over 15% in size
Outline: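 Caspase-3/7 induction was measured by Caspase-Glo 3/7 luminescence (30 min, room temperature) after a 17 hr compound exposure of wild-type HepG2 cells seeded at 2,000 per well and pre-incubated 5 hr.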
% is set by controls: 0 for no effect and ±100 for the full control effect.

CCc1ccc(CCOc2ccc(CC3SC(=O)NC3=O)cc2)nc1 (stereo unspecified)
inactive: Potency [1] | Potency [2] | Potency [3] | Potency [4] | Potency [5] | Potency [6] | Potency [7] | Potency [8] | outcome [9] | Potency [10] | Potency [11] | outcome [12]

COS(C)(=O)=O
inactive: Potency [1] | Potency [2] | Potency [3] | outcome [13] | Potency [14] | Potency [4] | Potency [15] | Potency [6] | Potency [16] | Potency [7] | Potency [8] | outcome [9] | Potency [10] | Potency [11] | outcome [12]

CCCCCC(N)=O
inactive: Potency [1] | Potency [2] | outcome [13] | Potency [14] | Potency [4] | Potency [5] | Potency [17] | Potency [15] | Potency [6] | Potency [16] | Potency [7] | outcome [18] | Potency [8] | outcome [9] | Potency [10] | Potency [19] | Potency [11] | outcome [12]

CCCCC(CC)COC(=O)CCCCC(=O)OCC(CC)CCCC (stereo unspecified)
inactive: Potency [1] | Potency [2] | Potency [3] | outcome [13] | Potency [4] | Potency [5] | Potency [17] | Potency [15] | Potency [6] | Potency [7] | outcome [18] | Potency [8] | outcome [9] | Potency [10] | Potency [11] | outcome [12]

O=P(OC(CCl)CCl)(OC(CCl)CCl)OC(CCl)CCl
inactive: Potency [1] | Potency [2] | Potency [3] | outcome [13] | Potency [4] | Potency [5] | Potency [15] | Potency [16] | Potency [7] | Potency [19] | outcome [12]
active: Potency [17] 6.82 µM and 7.7 µM | Potency [11] 30.5 µM
39.8 µM (active) and inactive: Potency [10]

CCC(O)OC(O)CC (stereo unspecified)
inactive: Potency [1] | Potency [2] | Potency [3] | outcome [13] | Potency [4] | Potency [5] | Potency [17] | Potency [15] | Potency [6] | Potency [16] | Potency [7] | outcome [18] | Potency [8] | outcome [9] | Potency [10] | Potency [19] | Potency [11] | outcome [12]

Cc1ccc2oc(=O)ccc2c1
inactive: Potency [1] | Potency [2] | Potency [3] | outcome [13] | Potency [4] | Potency [5] | Potency [17] | Potency [15] | Potency [6] | Potency [16] | Potency [7] | outcome [18] | Potency [8] | outcome [9] | Potency [10] | Potency [11] | outcome [12]

O=C(O)c1cc(O)c(O)c(O)c1
inactive: Potency [1] | Potency [2] | Potency [3] | outcome [13] | Potency [5] | Potency [17] | Potency [15] | Potency [6] | Potency [16] | Potency [7] | Potency [8] | outcome [9] | outcome [12]
active: Potency [4] 55 µM | Potency [11] 30.9 µM
49 µM (active) and inactive: Potency [10]

CC[C@H](C)C(=O)O[C@H]1C[C@@H](C)C=C2C=C[C@H](C)[C@H](CC[C@@H]3C[C@@H](O)CC(=O)O3)[C@H]21
38.5 µM (active) and inactive: Potency [8]
active: Potency [1] 34.9 µM and 30.5 µM and 15 µM | Potency [2] 39.1 µM and 26.6 µM | Potency [15] 62 µM | Potency [6] 7.66 µM | Potency [11] 69.6 µM
inactive: Potency [3] | outcome [13] | Potency [4] | Potency [5] | Potency [17] | Potency [7] | outcome [18] | outcome [9] | Potency [10] | outcome [12]

O=C(O)CCCC[C@@H]1SC[C@@H]2NC(=O)N[C@@H]21
inactive: Potency [1] | Potency [2] | Potency [3] | outcome [13] | Potency [14] | Potency [4] | Potency [15] | Potency [6] | Potency [16] | Potency [7] | outcome [18] | Potency [10] | Potency [19] | Potency [11] | outcome [12]

C=C(C)C(=O)O[C@H]1C[C@@H]2CC[C@@]1(C)C2(C)C
4.3 µM (active) and inactive: Potency [1]
2.71 µM (active) and inactive: Potency [17]
8.58 µM (active) and inactive: Potency [6]
7.65 µM (active) and inactive: Potency [2]
inactive: Potency [3] | outcome [13] | Potency [4] | Potency [5] | Potency [16] | Potency [7] | Potency [8] | outcome [9] | Potency [10] | Potency [11] | outcome [12]

c1ccc2scnc2c1
inactive: Potency [1] | Potency [2] | Potency [3] | outcome [13] | Potency [4] | Potency [5] | Potency [17] | Potency [15] | Potency [6] | Potency [7] | outcome [18] | Potency [10] | Potency [19] | Potency [11] | outcome [12]

CCN(CC)CCCC(C)Nc1ccnc2cc(Cl)ccc12 (stereo unspecified)
inactive: activity change, negative = cytotoxicity [1] -12.8% [at 8.39 µM] and -6.59% [at 19 µM] | activity change, negative = cytotoxicity [2] -20.4% [at 8.39 µM] and -8.86% [at 19 µM] | activation [3] -0.124% [at 8.39 µM] and -1.51% [at 19 µM] | activation [5] -0.551% [at 19 µM] | activity change, negative = inhibition [17] 0.105% [at 8.39 µM] and 2.39% [at 18.9 µM] | activity change, negative = cytotoxicity [15] 3.8% [at 8.39 µM] | activity change, negative = cytotoxicity [7] -0.0742% [at 6.97 µM] and -3.92% [at 15.8 µM] | activity, negative = inhibition [8] 0.384% [at 4.65 µM] and -4.99% [at 10.5 µM] | activation [9] 0.225% [at 5.23 µM] and -0.0196% [at 11.8 µM] | activity change, negative = cytotoxicity [10] -20.8% [at 8.39 µM] | caspase activation [19] 1.19% [at 8.39 µM] and -0.361% [at 19 µM] | activity change, negative = cytotoxicity [11] -0.939% [at 8.39 µM] and -3.64% [at 19 µM] | caspase-3/7 activation [12] 0.759% [at 8.39 µM] and -0.715% [at 19 µM]
active: Potency [5] 0.119 µM | Potency [10] 13 µM

COc1ccc(Nc2ccccc2)c(C)c1
inactive: Potency [1] | Potency [2] | Potency [3] | outcome [13] | Potency [4] | Potency [5] | Potency [17] | Potency [15] | Potency [6] | Potency [16] | Potency [7] | Potency [8] | outcome [9] | Potency [10] | Potency [11] | outcome [12]

CCCCCC/C(C=O)=C\c1ccccc1
inactive: Potency [1] | Potency [2] | outcome [13] | Potency [14] | Potency [4] | Potency [5] | Potency [17] | Potency [15] | Potency [6] | Potency [16] | Potency [7] | outcome [18] | Potency [8] | outcome [9] | Potency [10] | Potency [19] | Potency [11] | outcome [12]
